In the library only some 3.8% were active in any assay of this set; here they are far more common.
Ecoli rRNA inh = inhibitors of bacterial rRNA selective over humanized ribosomes | E. coli WT GFP vs humanized-ribosome RFP mutants, fluorescence, 24 h; active compounds read low; DMSO median 0, no signal -100 | hit rate 1.6% among 350,000 | AID 720706 | GFP signal change (wild-type ribosome), % (test concentration not listed);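 active = significant combined selectivity score with lowered wild-type GFP, culture density cut under 30%, mutant RFP and density less affected; inactive = any of these conditions unmet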
ADAM17 inh = inhibits human ADAM17; hit rate 0.83% among 370,000; AID 720648; P78536; inhibition, % at 6.95 µM; recombinant ADAM17, EDANS/DABCYL FRET peptide cleavage;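 active = inhibition above the mean of compounds lying between control limits plus 3 SD, set per campaign, cut at about 8.5% in these data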;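 also: 0% = DMSO-only wells as the low control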
FGF22 binding = binders of recombinant human FGF22 by thermal shift | hit rate 1.5% among 340,000 | activity (Tm shift, normalised), % at 9.99 µM | Q9HCT0 | AID 651658 | SYPRO orange fluorescence; percent of sucrose octasulfate shift, DMSO zero;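 active = mean Tm shift, scaled 0 neutral to 100 positive control, at about 1.3% or above, every replicate too, limit read from the data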
Target sequence (Q9HCT0 whole entry, looked up): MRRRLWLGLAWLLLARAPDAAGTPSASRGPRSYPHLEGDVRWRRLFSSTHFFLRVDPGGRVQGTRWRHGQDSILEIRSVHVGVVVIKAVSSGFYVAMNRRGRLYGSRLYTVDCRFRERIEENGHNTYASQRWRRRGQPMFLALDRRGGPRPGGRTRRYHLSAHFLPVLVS
proKLK7 act = proKLK7 (human) activation, primary screen; P49862; purified proKLK7, EDANS-DABCYL substrate fluorescence; 100% is mature enzyme control, 0% vehicle; activation, % at 7 µM; hit rate 0.9% among 370,000; AID 652039;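 active = activation above the mean of all tested compounds plus 3 SD, computed per campaign excluding outliers beyond control limits, cut at about 13% in these data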
Target sequence (P49862 whole entry, looked up): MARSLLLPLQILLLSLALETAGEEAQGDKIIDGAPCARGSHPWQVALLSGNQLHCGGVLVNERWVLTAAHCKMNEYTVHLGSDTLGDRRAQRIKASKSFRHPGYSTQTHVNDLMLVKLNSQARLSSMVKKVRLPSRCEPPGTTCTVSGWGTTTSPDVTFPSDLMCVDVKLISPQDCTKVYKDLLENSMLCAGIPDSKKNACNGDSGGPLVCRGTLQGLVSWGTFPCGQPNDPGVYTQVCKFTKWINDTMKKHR
ADAM10 inh = ADAM10 inhibition, QFRET primary screen. hit rate 0.62% among 370,000. O14672. inhibition, % at 7 µM. recombinant ADAM10, EDANS/DABCYL FRET peptide cleavage, 3 h;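 active = inhibition above a per-campaign cutoff equal to the mean of compounds falling between control-based bounds plus 3 SD, cut at about 20% in these data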;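 also: 0% = DMSO wells while the 100% control is not disclosed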
proKLK7 act conf = confirmation of human kallikrein-7 zymogen activators | hit rate 68% among 3,200 | shares compounds with proKLK7 act | activation, % at 7 µM | purified proKLK7, EDANS-DABCYL substrate fluorescence; scaled: vehicle 0, mature enzyme 100 | AID 686949;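 active = activation, as change over the incubation, above the mean of all tested compounds plus 3 SD, cut at about 13% in these data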
EDANS-DABCYL int = optically interferes with EDANS-DABCYL signal, flagging KLK7 hits | AID 686952 | shares compounds with proKLK7 act | EDANS-DABCYL substrate fluorescence interference, no enzyme, 4 h; solvent 0%, active enzyme control 100% | activation, % at 7 µM | hit rate 80% among 3,200;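 active = activation above the all-compound mean plus 3 SD, ignoring values outside control-based bounds, cut at about 4.8% in these data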;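 also: value is the 4 h activation minus the activation read at time zero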
EDANS interf = counter-screen for kallikrein-7 activators: EDANS-DABCYL interference, dose response. shares compounds with proKLK7 act. EDANS-DABCYL peptide fluorescence interference, no enzyme. EC50, µM. hit rate 20% among 250;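 active = compounds that raise the fluorescence signal in this interference counterscreen, with EC50 at or below 10 µM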;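 also: intact quenched peptide substrate alone read at 355 nm excitation and 520 nm emission; signal is fluorescence gain from T0 to T4 after four hours at room temperature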
Starred values were filed as active, the others as inactive; i = inactive; · = no result given.

SMILES	Ecoli rRNA inh	ADAM17 inh	FGF22 binding	proKLK7 act	ADAM10 inh	proKLK7 act conf	EDANS-DABCYL int	others
CCOC(=O)COC(=O)c1ccc(O)cc1	·	-1	·	-1	5	·	·
CCCCN(CC)C(=O)c1cc2cc3ccc(OC)cc3nc2o1	·	-372	·	13*	i	-5	0
CO[C@@H]1CN(C)C(=O)c2cc(NC(=O)c3ccc(F)cc3)ccc2OC[C@@H](C)N(C(=O)c2ccc(F)cc2)C[C@@H]1C	-8	·	0	·	·	·	·
OC(CN1CCCCC1)Cn1c2ccc(Cl)cc2c2cc(Cl)ccc21 (stereo unspecified)	-55	2	0	0	5	·	·
CCNc1nc2nc3ccc(C)cn3c(=O)c2cc1C(=O)NCC1CCCO1 (stereo unspecified)	13	i	0	75*	i	69*	69*
O=C(NCCCN1CCOCC1)c1cc(-c2ccc(Cl)s2)nc2ccccc12	6	-393	0	-31	i	·	·
CCOC(=O)N1CCC(NC(=O)c2ccc3c(c2)N(C)CCS3)CC1	·	i	·	51*	i	66*	73*
C=CCn1c(SCC(=O)c2ccc(-c3ccccc3)cc2)nnc1-c1ccc(OC)cc1	·	4	·	-1	0	·	·
CN(Cc1ccccc1)Cc1c(O)ccc2ccccc12	10	-13	0	-1	-32	·	·
CCCNC(=O)N1CC2(C1)[C@@H](c1ccccc1)[C@@H](CO)N2CC1CC1	2	·	·	·	·	·	·
Nc1cccc(-c2nc3ccc(N)cc3s2)c1	·	i	·	82*	i	57*	75*
COc1ccc(CNc2ncnc3cc(OC)c(OC)cc23)cc1	·	-4	·	0	-6	·	·
CC(C)NC(=O)C1CCN(C2CCN(C(=O)c3cc4c(s3)CCCCC4)CC2)CC1	7	2	0	-1	-8	·	·
CN(C)CC(=O)N1[C@@H](CO)[C@@H](c2ccccc2)C12CN(C(=O)c1cccc(F)c1)C2	1	·	·	·	·	·	·
COc1ccc(-c2cc3ccccc3c(=O)o2)cc1	-6	-479	0	21*	i	-29	-29
Cc1c2cccn2cc[n+]1C	·	-126	·	18*	-408	32*	27*
Clc1cccc(-c2ccc3ncnc(NCc4cccnc4)c3c2)c1	-10	-7	0	0	-19	·	·
Cn1ccc2c(-c3ccc(C(=O)O)cc3)cc3c(c21)C1CCC3O1 (stereo unspecified)	6	i	0	79*	i	66*	70*
COc1ccc(-c2cc(C(=O)NC3CC3)c3ccccc3n2)cc1	10	-133	0	42*	-445	25*	15*	EDANS interf=>70
COCC#Cc1cnc2c(c1)C(=O)N([C@@H](C)CO)C[C@H](C)[C@H](CN(C)C(C)=O)O2	5	·	0	·	·	·	·
COc1ccc(-c2cc(C(=O)NCCCN3CCOCC3)c3ccccc3n2)cc1OC	5	-5	0	-1	-17	·	·
CS(=O)(=O)N(CC(=O)N1CCOCC1)c1ccc2c(c1)OCO2	·	2	·	17*	5	0	0
N#C/C(=C\c1ccc(-c2nc3ccccc3s2)o1)C(N)=O	6	-28	0	17*	-63	7	5.9*
CCOc1ccc(NC(=O)CSc2nnc(Cn3cnc([N+](=O)[O-])n3)n2C)cc1	·	-4	·	0	-4	·	·
COc1ccc(-c2nc3ccc(N4CCN(C)CC4)cc3c(=O)[nH]2)cc1	3	-118	0	14*	-315	3	5.5*
SMILES	Ecoli rRNA inh	ADAM17 inh	FGF22 binding	proKLK7 act	ADAM10 inh	proKLK7 act conf	EDANS-DABCYL int	others
COc1ccc(NC(=O)CC2C(=O)N(c3ccc(OC)cc3)C(=O)N2Cc2ccc(OC)c(OC)c2)cc1 (stereo unspecified)	8	-4	0	0	-9	·	·
C[C@H](O)C#Cc1cnc2c(c1)C(=O)N([C@H](C)CO)C[C@H](C)[C@H](CN(C)C(=O)Cc1ccccn1)O2	1	·	0	·	·	·	·
C[C@H](CO)N1C[C@H](C)[C@H](CN(C)C(=O)c2ccncc2)OCCCC[C@H](C)Oc2ccc(NC(=O)C3CCCCC3)cc2C1=O	-5	·	·	·	·	·	·
O=C(O)c1ccc(C=NNC(=O)c2cccc3ccccc23)cc1	1	-4	0	1	-7	·	·
O=[N+]([O-])c1ccc(/C([O-])=C(/C(=S)Nc2ccccc2F)[n+]2ccccc2)cc1	15	-3	0	0	-3	·	·
CC(C)(C)NC(=O)NC(=O)CN1c2cccc3cccc(c23)S1(=O)=O	1	-53	0	1	-104	·	·
CC=Cc1ccc2n(c1=O)C[C@H]1[C@H](CO)[C@@H](C(=O)NCC(F)(F)F)N(CCC)[C@@H]21 (mixture of isomers)	0	·	0	·	·	·	·
Cc1cccc(NC(=S)NNC(=S)NC2CCCCC2)c1C	-5	-1	0	28*	1	1	-1
C[C@H](CO)N1C[C@H](C)[C@H](CN(C)CC2CC2)OCCCC[C@H](C)Oc2ccc(NC(=O)Nc3ccc4c(c3)OCO4)cc2C1=O	·	·	0	·	·	·	·
CCN1C(=O)[C@H]2[C@H]3CN=C(SCc4ccc(C#N)cc4)N3[C@@](CC)(C(=O)OC)[C@H]2C1=O	4	-4	42	1	-11	·	·
COc1cc2c(OC)cccc2cc1C(=O)O	·	-135	·	18*	-406	11	8.5*
COCCCNC(=O)C[C@H]1C[C@H](C(=O)N2CCOCC2)[C@@]2(CCC3CCCC3)c3[nH]c4cc(-c5ccco5)ccc4c3CCN2C1=O	3	-96	0	23*	-391	13*	18*
CCCc1cc(=O)oc2c3c(cc(OCC(=O)NCCN4CCOCC4)c12)OC(C)(C)CC3	·	i	0	32*	i	-11	-20
c1csc(C2Nc3ccccc3-c3nc4ccccc4n32)c1 (stereo unspecified)	·	i	·	90*	i	30*	27*
Cn1c2ccccc2c(=O)c2ccc(F)cc21	-24	-439	0	13*	i	50*	44*
COCCNC(=O)c1cc2c(=O)n3cccc(C)c3nc2n(Cc2ccncc2)c1=N	·	i	·	141*	i	44*	54*
Cc1ccc2cc3cc(C(=O)NCCCN4CCCCCC4)oc3nc2c1	·	-314	·	18*	i	6	11*
COc1ccc2c3c([nH]c2c1)[C@H](CO)N(Cc1ccccc1F)CC31CCN(C(=O)C2CCC2)CC1	0	·	0	·	·	·	·
CSC[C@H](NC(=O)COc1cc2c(c3oc(=O)cc(C)c13)CCC(C)(C)O2)C(=O)O	-2	i	0	24*	i	60*	64*
CCN(CC)CCN(C(=O)c1cc2c(ccc3ccccc32)oc1=O)c1nc2cc3c(cc2s1)OCCO3	-20	i	0	46*	i	61*	65*
O=C(C[C@H]1C[C@H](C(=O)N2CCOCC2)[C@@]2(CCC3CCCC3)c3[nH]c4cc(-c5ccco5)ccc4c3CCN2C1=O)NCc1cccc(C(F)(F)F)c1	2	-63	41	1	-195	·	·

Screening results from PubChem BioAssay.
